CCT modulator – cytosolic chaperonin activity modulation. purified chaperonin ATPase assay, HTRF ADP detection, 30 min. activity change, % (test concentration not listed), hits read low. 0.3% of 360,000 active; in the data active means activity change below about -30%
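TRiC at 40 or 20 nM final (batch-dependent) in 30 mM Tris pH 7.4, 100 mM KCl, 5 mM MgCl2, 1 mM DTT, with compound at single 76 uM and 10 uM ATP, 30 min at 37 deg C. ADP detected by HTRF Transcreener, 665/615 ratio.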
Six1-Eya2 inh – Six1/Eya2 interaction inhibition. AID 651725. AlphaScreen GST-Six1/His-Eya2 binding, biochemical; active compounds read low. activity change, % (no concentration beside the values). 0.56% of 360,000 active
Target sequence (O00167 whole entry, looked up): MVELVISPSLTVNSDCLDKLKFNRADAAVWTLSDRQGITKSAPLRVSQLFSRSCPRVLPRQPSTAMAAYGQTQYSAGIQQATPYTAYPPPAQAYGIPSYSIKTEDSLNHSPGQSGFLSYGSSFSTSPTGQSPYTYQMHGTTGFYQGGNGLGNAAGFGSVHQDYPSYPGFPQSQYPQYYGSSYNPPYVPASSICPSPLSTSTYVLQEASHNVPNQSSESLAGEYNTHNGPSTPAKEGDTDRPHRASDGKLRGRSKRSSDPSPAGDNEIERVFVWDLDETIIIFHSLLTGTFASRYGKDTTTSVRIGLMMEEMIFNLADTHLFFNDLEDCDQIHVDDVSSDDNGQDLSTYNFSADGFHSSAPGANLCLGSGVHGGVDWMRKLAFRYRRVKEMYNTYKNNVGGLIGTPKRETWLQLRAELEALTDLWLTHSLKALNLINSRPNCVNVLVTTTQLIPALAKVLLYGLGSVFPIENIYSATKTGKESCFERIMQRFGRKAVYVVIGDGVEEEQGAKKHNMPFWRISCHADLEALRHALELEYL
Target sequence (Q15475 whole entry, looked up): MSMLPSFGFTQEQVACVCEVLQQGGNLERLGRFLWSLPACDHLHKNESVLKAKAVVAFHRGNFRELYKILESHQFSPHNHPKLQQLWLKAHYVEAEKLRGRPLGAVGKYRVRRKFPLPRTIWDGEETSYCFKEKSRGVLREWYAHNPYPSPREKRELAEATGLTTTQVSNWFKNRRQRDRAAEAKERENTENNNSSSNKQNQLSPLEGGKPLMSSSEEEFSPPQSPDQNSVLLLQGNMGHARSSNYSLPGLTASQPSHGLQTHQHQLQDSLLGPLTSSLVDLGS
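Homogeneous AlphaScreen proximity assay pairing GST-Six1 with His-tagged Eya2 (added as 5X mix: 250 nM and 500 nM) in 50 mM Tris pH 8.0, 300 mM NaCl, 1 mM TCEP. Glutathione donor and nickel acceptor beads; 1 h, 37 °C, dark.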
Akt phos inh – Akt phosphorylation inhibition; Neuro2A IGF-stimulated pAkt S473 HTRF, 20 min; active compounds read low; activity change, % for hits at 50 µM; 0.32% of 360,000 active; in the data active means activity change below about -80%; inconclusive means mostly about -51% to -80%
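Neuro2A cells (4,500/well, DMEM with 0.5% FBS) were treated with compound at a single 50 µM final concentration, stimulated with 6 nM IGF for 20 min at 37 °C, and lysed. Phospho-Akt Ser473 was read by HTRF as 665/615 ratio ×10^4.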
CtBP-E1A inh – blocks the CtBP interaction with E1A | AID 651724 | AlphaScreen GST-E1A/His-CtBP binding, 1536-well; active compounds read low | 0.49% of 340,000 active | activity change, % (test concentration not listed)
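In 5 uL wells, 23 nL compound meets equimolar GST-E1A and His-CtBP (5X stock 125 nM each) for 2 h, 37 °C. Beads (5X, 50 ug/mL) then 1 h, 37 °C, dark.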
The depositor's hits bear a star; i = inactive; ? = inconclusive; / = not tested or not shown. This is a sample that favours compounds with a hit; in the whole collection about 1.2% have one here. Unless noted, no stated cut-off is given here; in the data, active means activity change below about -65%; inconclusive means mostly about -30% to -63%; inactive means weaker than that. On the % scale 0 is the no-effect control and ±100 the full control effect.

SMILES	CCT modulator	Six1-Eya2 inh	Akt phos inh	CtBP-E1A inh
CCOC(=O)C1=C(C)OC(N)=C(C#N)C1c1ccccc1 (stereo not given)	-2	3	i	13
COc1ccccc1OCC(O)CNCc1ccc2c(c1)OCO2 (stereo not given)	0	0	i	7
O=C(Nc1cc(S(=O)(=O)N2CCOCC2)ccc1N1CCCCC1)c1ccccc1Br	-33*	-11	i	-2
O=S(=O)(NCc1ccc(Cl)cc1)c1cnc[nH]1	0	7	i	0
c1ccc(-c2nc3c(ccc4ccccc43)[nH]2)nc1	1	-7	i	-14
CC1(C)C2CCC1(C)C(OC(=O)c1ccccc1C(=O)O)C2 (stereo not given)	0	3	i	7
CC(C)CC(CO)N1CCN(C(=O)c2cccc(Cl)c2)CCC1=O (stereo not given)	-4	-7	i	-19
C/C(=N\NC(=O)C1CCCN(S(=O)(=O)c2ccccc2)C1)c1ccncc1 (stereo not given)	-2	-6	i	-1
O=C(CN1CCCC1)Nc1ccccc1Sc1ccc(Cl)cc1	-35*	-14	i	-13
CC(=O)NC(=S)Nc1ccc(S(=O)(=O)Nc2nc(C)cc(C)n2)cc1	1	-3	i	/
CC1CN(C(=O)COc2ncnc3ccccc23)CC(C)O1 (stereo not given)	-2	5	-105%*	-2
O=C(c1cc2cc(Br)ccc2[nH]1)N1CCc2ccccc21	-38*	-1	i	8
COc1ccc(CC(N)c2csc(Nc3cc(NCc4ccco4)ncn3)n2)cc1 (stereo not given)	0	-65*	i	-74*
Cc1ccc(NC(=O)c2cc(S(=O)(=O)N(C)C)ccc2N2CCCC2)cc1F	-1	-6	i	-1
CC(C)C(NC(=O)c1ccccc1NC(=O)C(C)(C)C)C(=O)N1CCOCC1 (stereo not given)	0	-14	i	6
O=C(NC(=S)N1CCCc2ccccc21)c1ccc(Cl)cc1	-2	-18	i	1
O=c1[nH]cc(CCCc2ccccc2)c(=O)[nH]1	-49*	0	i	-4
Cc1ccc(-c2cc3cccc[n+]3cc2-c2ccc(C)cc2)cc1	0	14	i	6
NS(=O)(=O)c1ccc(Nc2nc(-c3ccc(O)cc3O)cs2)cc1	2	-67*	i	-80*
CCN(CC)S(=O)(=O)c1ccc2oc(SCC3CN=C(c4ccc(OC)cc4)S3)nc2c1 (stereo not given)	0	-2	i	0
Cc1[nH]c(=O)c(C#N)c(C)c1CCC(=O)NCc1ccc(Cl)cc1	1	48	i	4
COc1ccc(CCNC(=O)c2[nH]c(C)c(C(C)=O)c2C)cc1OC	-12	-1	i	0
CCCC(=O)N1c2ccccc2C(N(C(C)=O)c2ccccc2)CC1C (stereo not given)	-3	2	i	-3
O=C1C=C(c2ccc(CO)cc2)C[C@@H](c2ccc3c(c2)OCO3)C1	0	-5	i	3
CCOC(=O)N1CCN(C(=O)c2ccc(Cn3c(=S)[nH]c4cc5c(cc4c3=O)OCO5)cc2)CC1	-1	-7	i	-8
SMILES	CCT modulator	Six1-Eya2 inh	Akt phos inh	CtBP-E1A inh
O=[N+]([O-])c1cc(O)c2ncccc2c1	-1	-83*	i	-94*
O=C1NN(c2ccc(Cl)c(Cl)c2)C(=O)/C1=C/c1ccc(-c2ccccc2C(=O)O)o1	0	?	i	-72*
COc1ccccc1/C=N/Nc1nncc2ccccc12	-2	-13	i	-23
O=C(CSc1nnc(-c2ccccc2F)n1C1CC1)NCc1ccco1	1	-1	i	-2
Cc1cc(C(=O)N/N=C/c2cc([N+](=O)[O-])ccc2O)c2ccccc2n1	-1	-92*	i	19
Cc1ccccc1C(=O)N1CCN(c2ccc(NC(=O)c3cccnc3Cl)cc2)CC1	0	27	i	0
CC1Cc2ccccc2N1C(=O)CSc1nnc(CSc2ncccn2)n1C (stereo not given)	-1	-1	-81%*	-2
CCN(C[C@H]1N[C@@](C)(C(=O)OC)[C@H]2C(=O)N(Cc3ccccc3)C(=O)[C@@H]12)C(=O)c1ccc(F)cc1	-34*	4	i	4
COc1ccc(CCN2C(=O)CC(N3CCN(S(=O)(=O)c4ccccc4)CC3)C2=O)cc1OC (stereo not given)	0	-17	i	/
Cc1ccc(OCc2nc(-c3ccccn3)n[nH]2)cc1	4	-92*	i	-98*
CC(=O)Nc1ccc(Nc2nc(C)c([N+](=O)[O-])c(Nc3ccc(NC(C)=O)cc3)n2)cc1	-2	3	i	-1
CNC(=O)N/N=C(\N)c1ccccn1	-1	-9	i	/

Screening data: PubChem, National Center for Advancing Translational Sciences (NCATS)
